Shown are actives, neighbours in structure and some others; about 1.8% of the full set was active somewhere.
NPR2 activator – human GC-B receptor activators, primary screen, HEK293 GC-B cells, cGMP TR-FRET, EC30 CNP. activation, % at 10 µM. 0% at EC30 CNP, 100% saturating CNP. hit rate 0.11% among 370,000. Atrial natriuretic peptide receptor 2 (Homo sapiens), P20594;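 active = activation at 10 µM reaching about 35% in either raw or pattern-adjusted values, limit read from the data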
bovine MsrA act – bovine MsrA enzyme activators, primary screen, biochemical, absorbance, HTS | Methionine sulfoxide reductase A (Bos taurus) | purified bovine MsrA, absorbance read-out | activation, % at 10.6 µM | hit rate 0.3% among 360,000; in the data active = activation above about 7.5%
m5-HT2A agonist – mouse Htr2a agonists via beta-arrestin recruitment, primary screen, cell-based, luminescence; hit rate 0.66% among 360,000; CHO-K1 mHTR2A beta-arrestin complementation; percent of 30 µM serotonin response; AID 624169, 2012; activation, % at 7.6 µM; 5-hydroxytryptamine receptor 2A (Mus musculus), P35363;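 active = activation above a run cutoff, the mean activation of all tested compounds plus 3 SD, cut at about 14% in these data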
MsrA inh – bovine MsrA enzyme inhibitors, primary screen, biochemical, absorbance, HTS. purified bovine MsrA, absorbance read-out. inhibition, % at 15.5 µM. hit rate 0.75% among 360,000; in the data active = inhibition above about 4.5%
GC-A act – GC-A stimulated cGMP production enhancers – HEK293 GC-A cells, cGMP TR-FRET, EC30 ANP, primary screen. activation, % at 10 µM. AID 1671463, 2021. 0% at EC30 ANP, 100% saturating ANP. Atrial natriuretic peptide receptor 1 (Homo sapiens), P16066. hit rate 0.14% among 370,000; in the data active = activation above about 40%
MsrA act confirm – bovine MsrA activators, retest, confirmation, biochemical, absorbance, HTS. shares compounds with bovine MsrA act. AID 602270, 2012. purified bovine MsrA, absorbance read-out. activation, % at 10.6 µM. hit rate 12% among 1,000; in the data active = activation above about 4%;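 note: enzyme coupled to thioredoxin and thioredoxin reductase with NADPH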
Large screens that a line does not name were inactive (follow-up assays come after a bar, where shown).

C/C(N)=C(/C#N)C(=O)COC(=O)c1ccccc1C(=O)c1ccc(C)cc1	bovine MsrA act 8.6 | MsrA act confirm inactive
CS(=O)(=O)Nc1ccc(C(=O)NCCSCc2c(F)cccc2Cl)cc1	bovine MsrA act 8.3 | MsrA act confirm inactive
CN1CCc2c(sc3nc(NCCO)n(-c4cccc(Cl)c4)c(=O)c23)C1	none
COc1ccc(-n2sc3ccccc3c2=O)cc1	none
Nc1ccc(S(=O)(=O)c2ccc(N)nc2)cc1	bovine MsrA act 7.7 | MsrA act confirm inactive
CCCCn1nnnc1C(c1cc2ccccc2o1)N1CCCC1 (stereo not given)	bovine MsrA act 11.3 | MsrA act confirm inactive
CC(C)(C)C(=O)NC1CCCCN(Cc2cccc(C(F)(F)F)c2)C1=O (stereo not given)	none (no result: bovine MsrA act, m5-HT2A agonist, MsrA inh)
CCOc1ccccc1OCCCNCc1ccco1	bovine MsrA act 13 | MsrA act confirm inactive
COC(=O)[C@]12C[C@H](CC(=O)NCc3ccccc3)C(=O)N(Cc3ccc(Cl)cc3Cl)C1=C[C@H](COCc1ccccc1)O[C@@H]2C	none (no result: bovine MsrA act, m5-HT2A agonist, MsrA inh)
O=Cc1cn(CC(=O)N2CCCc3ccccc32)c2ccccc12	none
CC(C)n1nnnc1C1c2ccccc2OCC(=O)N1Cc1cccc(C(F)(F)F)c1 (stereo not given)	none (no result: bovine MsrA act, m5-HT2A agonist, MsrA inh)
CCCCNC(=O)C1(C)CCN1C(=O)c1ccc2c(c1)CCO2 (stereo not given)	none
COc1ccc(CN2CCN(Cc3c[nH]c4ccccc34)CC2CCO)cc1C (stereo not given)	none
CCOC(=O)C(C)Oc1cccc2c(=O)n(CC(=O)Nc3cccc(OC)c3)ccc12 (stereo not given)	bovine MsrA act 8.4 | MsrA act confirm inactive
CCOC(=O)c1c(NC(=O)Cn2ccsc2=N)sc(C)c1C	none
O=C1c2ccccc2C(=O)N1c1cccc2cccnc12	none
CCOC(=O)[C@]12CCCC=C1N(CCCOC)C(=O)[C@@H]2CC(=O)N1CCSCC1	none (no result: bovine MsrA act, m5-HT2A agonist, MsrA inh)
Cc1nc(SCC(=O)NCc2ccc3c(c2)OCO3)c(C#N)c2c1CCCC2	bovine MsrA act 9.2 | MsrA act confirm inactive
O=C(NN1C(=O)c2cc(Br)ccc2NC1c1cc(Br)cc(Br)c1O)c1ccncc1 (stereo not given)	bovine MsrA act 8.9 | MsrA act confirm inactive
O=C(c1cc(Cl)c(=O)n(Cc2ccccc2)c1)N1CCOCC1	bovine MsrA act 9.2 | MsrA act confirm inactive
CCCCC(=O)NNC(=S)NC(=O)c1cccc([N+](=O)[O-])c1	bovine MsrA act 11.4 | MsrA act confirm inactive
Nc1ncc(Br)cc1Br	none
COc1ccc(Cc2c(-c3ccc(OC)c(OC)c3)nc3ccc(C)cn23)c(C)c1	bovine MsrA act 13 | MsrA act confirm inactive
CCCCN1C(=O)N2CCc3ccccc3C2CS1(=O)=O (stereo not given)	none (no result: bovine MsrA act, m5-HT2A agonist, MsrA inh)
N[C@H](C(=O)N[C@@H](Cc1ccccc1)C(=O)N1CCC2CCN(S(=O)(=O)c3ccccc3)CC21)c1ccccc1 (stereo not given in full)	none (no result: bovine MsrA act, m5-HT2A agonist, MsrA inh)
CCn1c(SCC(=O)N(C)c2c(N)n(Cc3ccccc3)c(=O)[nH]c2=O)nc2ccccc21	none
Cc1cc(C(F)(F)F)n2nc(C)c(-c3ccc(Cl)cc3)c2n1	bovine MsrA act 15.9 | MsrA act confirm inactive
CCCC/C(O)=C1\C(=O)CC(C)(C)CC1=Nc1ccccc1OC	bovine MsrA act 8.7 | MsrA act confirm inactive
Cn1c(SCc2cccc(Cl)c2)nc(C(F)(F)F)cc1=O	bovine MsrA act 8.4 | MsrA act confirm inactive
COc1cc(C[C@@H]2C(=O)OC[C@H]2Cc2ccc(OC)c(OC)c2)ccc1O	bovine MsrA act 11.3, m5-HT2A agonist 16.1 | MsrA act confirm inactive
CC1=C(C(=O)OC2CCCCCCC2)C(c2cccc(O)c2)NC(=O)N1 (stereo not given)	bovine MsrA act 8.9 | MsrA act confirm inactive
O=C(COC(=O)c1c[nH]c2ccccc12)NC1CCCC1	bovine MsrA act 22 | MsrA act confirm inactive
CC(=O)Nc1ccc2sn(-c3ccccc3)c(=O)c2c1	bovine MsrA act 9.8 | MsrA act confirm 5.7
COc1ccc(CN(Cc2cccnc2)S(=O)(=O)c2ccc(-n3cnnn3)c(OC)c2)cc1	bovine MsrA act 8.1 | MsrA act confirm inactive
CCn1nc(C(=O)Nc2nc(-c3ccccn3)cs2)c2ccccc2c1=O	none

Screens as filed in PubChem BioAssay.
